This passage reports Potency and activity change, negative = thiol reactive results from PubChem BioAssay (NCATS).

Records with an inconclusive call do not appear. Where a call stands in place of a potency, no number is given. Values without a mark were called inactive. Active and inactive are the calls of the source. The call rests on the fitted dose curve; in most records, active means well fitted inhibition curve with a large enough effect; inconclusive means small, poorly fitted or top-dose-only effect; inactive means no such curve, though single readings can be large or run the other way.
Potency means the concentration at half of the fitted maximal effect.

The nature of the test: Primary fluorescence-based thiol-reactive (MSTI) qHTS assay for identification of artifact compounds. (AID 1845221). Further: nearly all actives have a fitted effect of over 65% in size.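 On activity change, negative = thiol reactive: thiol-reactive compounds lower the probe fluorescence signal.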 The settings on record: MSTI thiol-reactivity probe, 1 h; series mostly up to 53.8 µM. In outline:
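One-hour, room-temperature, dark incubation of compound with 4 uM MSTI in PBS (pH 7.4, 2% DMSO) precedes a fluorescence read at 525 nm excitation, 598 nm emission; Hill-equation fitting yields concentration-response values.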
On the technique in general: Quantitative high-throughput screening tests each substance at several concentrations.
On to `COc1cc(-c2ccc(O)cc2)c(OC)c(O)c1C1=CC(=O)OC1CC(=O)O` (stereo not drawn), for which the Potency result was “inactive”.

Consider `CC/C=C/C=C/C1(C)OC(CC(CO)OC)=CC1=O` (stereo not drawn), for which the Potency entry is “inactive”.

Turning to `CC(=O)O[C@@H]1[C@H](O[C@@H]2O[C@H](CO)[C@@H](O)[C@H](O)[C@H]2O)[C@@H](O[C@@H]2O[C@@H](C)[C@H](O)[C@@H](O[C@@H]3O[C@H](CO)[C@@H](O)[C@H](O)[C@H]3O)[C@H]2O)[C@H](OC(=O)[C@]23CCC(C)(C)C[C@H]2C2=CCC4[C@@]5(C)C[C@H](O)[C@H](O[C@@H]6O[C@H](C(=O)O)[C@@H](O)[C@H](O)[C@H]6O)[C@@](C)(C(=O)O)C5CC[C@@]4(C)[C@]2(C)CC3)O[C@@H]1C` (stereo partly drawn), the activity change, negative = thiol reactive is 244% [at 11.5 µM].

For `COc1cc(C2OCC3(O)C(c4ccc(O[C@@H]5O[C@H](CO)[C@@H](O)[C@H](O)[C@H]5O)c(OC)c4)OCC23O)ccc1O` (stereo partly drawn), the Potency entry was “inactive”.

`CC12CC(c3ccoc3)OC(=O)C1CCC1(C)C2CCC(O)C1(C)O` (stereo not drawn): the Potency was 16.5 µM (active).

Turning to `COc1cccc2c1c(O)c(C(=O)N(C)c1ccc(C(F)(F)F)cc1)c(=O)n2C`, the Potency entry was “inactive”.

With `CC1(C)CC[C@]2(C(=O)OC3OC(CO)C(O)C(O)C3O)CC[C@]3(C)C(=CCC4[C@@]5(C)C[C@@H](O)[C@H](OC6OC(C(=O)O)C(O)C(O)C6O)C(C)(C)C5CC[C@]43C)[C@@H]2C1` (stereo partly drawn), the activity change, negative = thiol reactive was 309% [at 11.5 µM].

`CC(C)=CCC(O)[C@](C)(O)C1[C@H](O)C[C@@]2(C)C3CC=C4C(C[C@H](O)[C@@H](O[C@@H]5O[C@H](CO)[C@@H](O)[C@H](O)[C@H]5O)C4(C)C)[C@]3(C)C(=O)C[C@]12C` (stereo partly drawn): the Potency entry was “inactive”.

For `CC1CC2OCC3(O)CCC(O)C(C14CC(c1ccoc1)OC4=O)C23CO` (stereo not drawn), the Potency was 3.29 µM (active).

Take `CC(=O)OC(C)C(C)(O)C(=O)O[C@@H]1CC[C@]2(C)CC(=O)C(=C(C)C)C[C@H]2[C@]1(C)OC(C)=O` (stereo partly drawn): the Potency result is “inactive”.

In the case of `C=C[C@@]1(C)CCC2=C([C@H]1OC(C)=O)[C@H](OC(C)=O)CC1[C@](C)(C(=O)OC)CC[C@H](OC(C)=O)[C@]21C` (stereo partly drawn), the Potency entry is “inactive”.

Consider `Cc1ccc(-c2c(-c3nn(C)c4ncnc(N5CC[C@H](N6CCCCC6)C5)c34)cnn2C)cc1`, for which the Potency result is “inactive”.

In the case of `CC1(C)CC[C@]2(C(=O)O)CC[C@]3(C)C(=CCC4[C@@]5(C)C[C@@H](O)[C@H](O)[C@@](C)(CO)C5[C@H](O)C[C@]43C)[C@@H]2C1` (stereo partly drawn), the Potency entry was “inactive”.

As for `CC(C)=CCC[C@](C)(O[C@@H]1O[C@H](CO[C@@H]2O[C@@H](CO)[C@H](O)[C@H]2O[C@@H]2OC[C@@H](O)[C@H](O)[C@H]2O)[C@@H](O)[C@H](O)[C@H]1O)[C@H]1CC[C@]2(C)[C@@H]1[C@H](O)CC1[C@@]3(C)CC[C@H](O[C@@H]4O[C@H](CO)[C@@H](O)[C@H](O)[C@H]4O[C@@H]4O[C@H](CO)[C@@H](O)[C@H](O)[C@H]4O)C(C)(C)C3CC[C@]12C` (stereo partly drawn), the activity change, negative = thiol reactive is 132% [at 11.5 µM].

In the case of `C=C1C2CCC3CC2(CC(O)C2(O)C1CC(OC1OC(CO)C(O)C(O)C1O)C2(C)C)CC3(C)O` (stereo not drawn), the Potency was 5.19 µM (active).

Regarding `C=C1CC[C@H]2[C@@](C)(CCC(O)[C@@]2(C)CO)[C@@H]1/C=C/C(=C\C(=O)O)C(=O)O` (stereo partly drawn), the Potency is 5.21 µM (active).

For `Nc1ncnc2c1ncn2[C@H]1O[C@@H](C(=O)N2CCN(CC(=O)Nc3cccc4c3CNC4=O)CC2)[C@H](O)[C@@H]1O`, the Potency result is “inactive”.

With `Cc1cc(O[C@@H]2O[C@H](COC(=O)CC(=O)O)[C@@H](O)[C@H](O)[C@H]2O)c(C(C)C)cc1O`, the Potency was 5.19 µM (active).

For `CC1C2=CC(=O)OC2(O)CC2C1C(OC(=O)c1ccccc1)C(OC(=O)c1ccccc1)C1(O)C2(C)CCC(O)C1(C)C(=O)O` (stereo not drawn), the Potency result was “inactive”.

`CC(C)NC(=O)c1ccc(C#Cc2ccncc2)cn1`: the Potency result is “inactive”.

Consider `O=C(O)CC1CCC(c2ccc(NC(=O)c3nnc(Nc4ccc(F)c(F)c4)o3)cc2)CC1` (stereo not drawn), for which the Potency entry was “inactive”.

On to `CCC(C)/C=C(C)/C=C/C1=CC2=C(Cl)C(=O)C(C)(OC(C)=O)C(=O)C2=CN1C(CC(=O)O)C(=O)O` (stereo not drawn), for which the Potency is 0.733 µM (active).

As for `C[C@]12CC/C(=N\OCC(=O)O)C=C1CC[C@@H]1[C@@H]2[C@@H](O)C[C@@]2(C)[C@H]1CC[C@]2(O)C(=O)CO`, the Potency entry is “inactive”.

Consider `CNC(=O)c1ccc2c(c1)CCO[C@H]2CCN1CCN(c2ccc(C(N)=O)cc2)CC1`, for which the Potency entry was “inactive”.

Consider `COC(=O)C1=CO[C@@H](O[C@@H]2O[C@H](CO)[C@@H](O)[C@H](O)[C@H]2O)/C(=C\CO)[C@@H]1CC(=O)OCCc1ccc(O)cc1`, for which the Potency is 6.53 µM (active).

As to `C/C=C/C=C/C(O)=C1/C(=O)[C@]2(C)C(=O)[C@@](C)(O)[C@H]1[C@H]([C@@]1(C)OC(=O)C(C)=C1O)[C@H]2C(=O)CC/C=C/C`, the Potency is 4.12 µM (active).

Take `CC(C)(O)/C=C/C(=O)[C@](C)(O)[C@H]1[C@H](O)C[C@@]2(C)[C@@H]3CC=C4[C@@H](C=C(O[C@@H]5O[C@H](CO)[C@@H](O)[C@H](O)[C@H]5O)C(=O)C4(C)C)[C@]3(C)C(=O)C[C@]12C`: the Potency result is “inactive”.

Regarding `COc1ccc(CCC(=O)c2c(O)cc(O[C@@H]3O[C@H](CO)[C@@H](O)[C@H](O)[C@H]3O[C@@H]3O[C@@H](C)[C@H](O)[C@@H](O)[C@H]3O)cc2O)cc1O`, the Potency result was “inactive”.

As for `CC(C)c1c(NC(=O)Nc2ccc(Cl)cc2)c(=O)n(-c2ccccc2)n1C`, the Potency entry is “inactive”.

On to `C[C@@H](c1ccccc1)N(C(N)=NC#N)c1cccc2ncccc12`, for which the Potency result is “inactive”.

Turning to `CC(C)(C)NS(=O)(=O)c1ccc(-c2ccc3[nH]nc(N)c3c2)cc1`, the Potency is 7.52 µM (active).

With `CC(=O)OC[C@]12[C@H](OC(C)=O)[C@H](OC(=O)c3ccccc3)[C@@H]3[C@@H](OC(C)=O)[C@]1(OC3(C)C)[C@H](C)C[C@H](OC(=O)c1ccccc1)[C@@H]2OC(=O)c1ccccc1`, the Potency result was “inactive”.

Consider `CC1=C2C[C@@]3(C)[C@@H](CCC[C@@H]3C)C[C@@]2(O)OC1=O`, for which the Potency result was “inactive”.

Turning to `CC(=O)/C=C/C1(O)C(C)CC(O[C@@H]2O[C@H](CO)[C@@H](O)[C@H](O)[C@H]2O)CC1(C)C` (stereo partly drawn), the Potency was 9.22 µM (active).

For the compound `CC1CCC2C(C)(C)C(O)C(O)CC2(C)C12Cc1c(O)cc(CO)c(C=O)c1O2` (stereo not drawn), the Potency entry was “inactive”.

Consider `Cc1occc(=O)c1O[C@@H]1O[C@H](CO[C@@H]2OC[C@](O)(CO)[C@H]2O)[C@@H](O)[C@H](O)[C@H]1O`, for which the Potency entry is “inactive”.

For the compound `COC(=O)c1c(CC=C(C)C)c(OC2OC(CO)C(O)C(O)C2O)c2ccccc2c1OC1OC(CO)C(O)C(O)C1O` (stereo not drawn), the Potency result was “inactive”.

With `COc1ccc(OC)c(C2C(C#N)=C(N)Oc3n[nH]c(-c4ccc5ccccc5c4)c32)c1` (stereo not drawn), the Potency result was “inactive”.
